# Assay results from the supplement of paper PMC8253809.
# What was measured:
# Experiment in all cases: growth inhibition (% activity, log2 RLU normalised to DMSO / staurosporine); higher = more growth inhibition
# Conditions in all cases: 33 µM
# [1] = system: DIPGX29 (H3.3 K27M diffuse intrinsic pontine glioma line)
# Summary of the method: (§1)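 The growth-inhibition value comes from CellTiter-Glo luminescence, log2-transformed, normalised per plate to % activity between solvent and positive control wells, and taken as the median over replicates. Treatment of pHGG cell lines and H9-derived neural stem cells with approved drugs was at a single final concentration of about 33 μM, in triplicate, for 7 days at 37 °C, 5% CO2.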
# [2] = system: DIPGX37 (H3.3 K27M diffuse intrinsic pontine glioma line)
# Summary of the method: as §1
# [3] = system: DIPGX7 (H3.3 K27M diffuse intrinsic pontine glioma line)
# Summary of the method: as §1
# [4] = system: DIPGX9 (diffuse intrinsic pontine glioma line)
# Summary of the method: as §1
# [5] = system: HGGX39 (paediatric high-grade glioma line)
# Summary of the method: as §1
# [6] = system: HGGX6 (H3.3 G34R paediatric high-grade glioma line)
# Summary of the method: as §1
# [7] = system: HNSC
# Summary of the method: as §1
# [8] = system: SUDIPGIV (diffuse intrinsic pontine glioma line)
# Summary of the method: as §1
# [9] = system: SUDIPGVI (diffuse intrinsic pontine glioma line)
# Summary of the method: as §1
# [10] = system: SUDIPGXIII (diffuse intrinsic pontine glioma line)
# Summary of the method: as §1
Compound,growth inhibition [1],growth inhibition [2],growth inhibition [3],growth inhibition [4],growth inhibition [5],growth inhibition [6],growth inhibition [7],growth inhibition [8],growth inhibition [9],growth inhibition [10]
CCN(CC)CC(=O)Nc1c(C)cccc1C,1.31%,0.211%,2.14%,1.09%,2.87%,0.583%,1.55%,0.232%,2.37%,1.3%
CC(C)C(=O)Nc1ccc([N+](=O)[O-])c(C(F)(F)F)c1,1.6%,2.28%,2.18%,2.7%,11.9%,0.873%,6.29%,5.63%,3.39%,2.07%
CC/C(=C(/CC)c1ccc(O)cc1)c1ccc(O)cc1,-0.353%,0.261%,1.61%,0.802%,-1.26%,-0.016%,-1.62%,0.624%,0.165%,-10.6%
CN[C@@H]1[C@H](O)[C@H](NC)[C@H]2O[C@@]3(O)C(=O)C[C@@H](C)O[C@H]3O[C@@H]2[C@H]1O,1.24%,1.47%,0.532%,2.81%,1.18%,-0.547%,3.02%,0.676%,2.4%,0.316%
NC(=O)OCC(COC(N)=O)c1ccccc1,1.09%,2.98%,1.52%,0.912%,0.666%,0.329%,2.74%,0.15%,2.19%,1.32%
CN(C)CCc1c[nH]c2ccc(Cn3cncn3)cc12,-0.697%,0.65%,-0.925%,0.553%,1.2%,1.15%,-1.13%,-0.297%,1.51%,-0.819%
CC(=O)O[C@H]1CC[C@@]2(C)C(=CC[C@@H]3[C@@H]2CC[C@]2(C)C(c4cccnc4)=CC[C@@H]32)C1,0.369%,-0.0357%,-0.259%,0.906%,2.75%,-0.409%,-1.27%,-0.864%,-0.189%,-0.391%
O=C1O[C@H]([C@@H](O)CO)C([O-])=C1O.[Na+],-5.78%,-2.29%,-0.532%,-4%,-3.28%,-5.19%,6.78%,-3.14%,-6.63%,2.95%
CC1(C)O[C@@H]2C[C@H]3[C@@H]4CCC5=CC(=O)C=C[C@]5(C)[C@@]4(F)[C@@H](O)C[C@]3(C)[C@]2(C(=O)CO)O1,1.92%,0.771%,-0.242%,4.15%,2.88%,0.928%,-2.22%,-0.618%,1.71%,0.942%
Cc1cccc(Nc2ccccc2C(=O)O)c1C,-4%,-1.52%,3.05%,-3.62%,-3.34%,-4.45%,9.87%,-8.08%,-6.14%,-0.652%
O=C1c2cccc3c2[C@H](CCC3)CN1[C@@H]1CN2CCC1CC2,1.6%,0.267%,-0.559%,0.719%,1.18%,1.03%,-3.52%,-0.551%,0.132%,0.79%
CC(=O)OCC(=O)[C@@]1(O)[C@H](C)C[C@H]2[C@@H]3CCC4=CC(=O)C=C[C@]4(C)[C@@]3(F)[C@@H](O)C[C@@]21C,6.47%,3.67%,1.89%,6.29%,6.91%,5.01%,2.34%,5.88%,3.94%,1.28%
CCOc1cc(N)c(Cl)cc1C(=O)NCC1CN(Cc2ccc(F)cc2)CCO1 (stereo not given),-0.0532%,1.06%,0.919%,1.54%,1.87%,0.0657%,1.23%,0.346%,1.9%,1.85%
N=C(N)NCCC[C@H](N)C(=O)O,-2.37%,0.109%,0.302%,-2.03%,-0.487%,-4.08%,2.28%,-1.68%,-2%,-0.232%
CC1=C(CC(=O)O)c2cc(F)ccc2/C1=C\c1ccc([S+](C)[O-])cc1 (stereo not given),1.11%,1.67%,0.000497%,0.866%,0.763%,2.31%,-0.224%,0.82%,2.02%,0.292%
CNC[C@H](O)c1cccc(O)c1,0.744%,-0.539%,2.1%,0.894%,4.28%,0.958%,3.62%,0.826%,0.615%,0.446%
CC1=C(C(=O)O)N2C(=O)[C@@H](NC(=O)[C@H](N)c3ccccc3)[C@H]2SC1,-0.253%,0.936%,6.97%,-1.35%,3.87%,0.198%,-2.54%,-1.66%,-13.3%,2.38%
CC(=O)N1CCN(c2ccc(OCC3COC(Cn4ccnc4)(c4ccc(Cl)cc4Cl)O3)cc2)CC1 (stereo not given),5.63%,1.48%,11.2%,4.81%,13.3%,9.98%,7.8%,13.7%,7%,12%
CN(C)CCc1c[nH]c2ccc(C[C@H]3COC(=O)N3)cc12,-3.13%,-2.1%,0.0297%,-2.64%,-3.04%,-3.73%,-3.71%,-3.68%,-7.46%,-1.12%
O=C(O)CCCN1CCC(O[C@@H](c2ccc(Cl)cc2)c2ccccn2)CC1,-0.326%,0.504%,-0.839%,-1.86%,0.636%,-0.646%,-1.58%,-0.161%,0.268%,0.355%
